Holding throughout (conditions): treatment time: 24 h
Test [1] deals with A549-ACTB-RAB5A. The test is described as follows: lowest phenotypically active concentration; higher = less potent. An outline of the steps: (§1)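 Phenotypic activity depended on meeting both a deviation and a reproducibility criterion. The fifteen gene-edited A549, HepG2 and WPMY1 reporter lines were treated at 0.3, 1, 3 or 9 µM for 24 h, four wells each, then imaged live with features normalised to solvent control wells. Deviation required ≥3 of 4 wells past the 95th percentile of control Euclidean distances, and reproducibility a median replicate Pearson correlation above the 95th percentile of non-replicates.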

The subject of test [2] is A549-GM130-SQSTM1. The test is described as above. In a few lines:
as §1

The subject of test [3] is A549-TUBA1B-RELA. The test is described as above. In a few lines: as §1
Test [4] concerns HepG2-ACTB-RAB5A. The description is as above. An outline of the steps: as §1
Test [5] relates to WPMY1-CANX-COX4. The description is as above. In a few lines:
as §1

Test [6] relates to A549-ACTB-RAB5A. The test is described as follows: phenotypically active (imaging signature differs from DMSO and reproducible) at any of 0.3-9 uM (binary (1 = active, 0 = inactive)); higher = active. An outline of the steps: as §1
For a further test, the system named is A549-CANX-COX4. The description is as above. An outline of the steps:
as §1

The subject of test [7] is A549-GM130-SQSTM1. The test is described as above. An outline of the steps: as §1
In the next test the test system is A549-TP53BP1-CLTA. The description is as above. An outline of the steps: as §1
Test [8] deals with A549-TUBA1B-RELA. The test is described as above. In a few lines: as §1
For test [9], the system named is HepG2-ACTB-RAB5A. Described as above. In a few lines:
as §1

Another test has as its system HepG2-CANX-COX4. The test is described as above. An outline of the steps: as §1
Another test has as its system HepG2-GM130-SQSTM1. The test is described as above. An outline of the steps: as §1
Another test deals with HepG2-TP53BP1-CLTA. The test is described as above. In a few lines:
as §1

In another test the test system is HepG2-TUBA1B-RELA. Described as above. In a few lines: as §1
The subject of a further test is WPMY1-ACTB-RAB5A. The test is described as above. An outline of the steps: as §1
Test [10] relates to WPMY1-CANX-COX4. Described as above. An outline of the steps: as §1
Another test deals with WPMY1-GM130-SQSTM1. Described as above. In a few lines: as §1
For the next test, the system named is WPMY1-TP53BP1-CLTA. The description is as above. In a few lines:
as §1

In a further test the test system is WPMY1-TUBA1B-RELA. Described as above. An outline of the steps:
as §1

The text below walks through data of the supplement of paper PMC7411054.

On to `OCc1cc(C(O)CNCCCCCCOCCCCc2ccccc2)ccc1O` (stereo not given) [salmeterol], for which the “lowest phenotypically active concentration” value was determined as 9 µM with A549-ACTB-RAB5A [1]; 9 µM in the test on A549-GM130-SQSTM1 [2]; 9 µM in the test on A549-TUBA1B-RELA [3]; 9 µM in the test with HepG2-ACTB-RAB5A [4]; 3 µM with WPMY1-CANX-COX4 [5]. The phenotypically active in the test on A549-ACTB-RAB5A [6] was 1 (active); in the test with A549-CANX-COX4, 1 (active); with A549-GM130-SQSTM1 [7], 1 (active); in the test on A549-TP53BP1-CLTA it was 0 (inactive); in the test with A549-TUBA1B-RELA [8], 1 (active); in the test with HepG2-ACTB-RAB5A [9] it was 1 (active). The phenotypically active in the test with HepG2-CANX-COX4 was 0 (inactive); with HepG2-GM130-SQSTM1 it was 1 (active); in the test with HepG2-TP53BP1-CLTA, 1 (active); in the test with HepG2-TUBA1B-RELA it was 1 (active); in the test with WPMY1-ACTB-RAB5A it was 1 (active); with WPMY1-CANX-COX4 [10], 1 (active). The phenotypically active with WPMY1-GM130-SQSTM1, in the test on WPMY1-TP53BP1-CLTA and with WPMY1-TUBA1B-RELA was 1 (active) in each case.

In the case of `C=C1C(=O)O[C@@H]2C=C(C)CCC=C(C)CC[C@@H]12` [Costunolide], the “lowest phenotypically active concentration” value in the test with A549-ACTB-RAB5A [1] and in the test on HepG2-ACTB-RAB5A [4] was 9 µM each time. The phenotypically active in the test on A549-ACTB-RAB5A [6] was 1 (active); in the test with A549-CANX-COX4 it was 1 (active); with A549-GM130-SQSTM1 [7] it was 0 (inactive); with A549-TP53BP1-CLTA, 0 (inactive); with A549-TUBA1B-RELA [8] it was 0 (inactive); in the test with HepG2-ACTB-RAB5A [9], 1 (active). The phenotypically active in the test with HepG2-CANX-COX4 was 1 (active); with HepG2-GM130-SQSTM1, 1 (active); with HepG2-TP53BP1-CLTA, 1 (active); with HepG2-TUBA1B-RELA it was 0 (inactive); in the test with WPMY1-ACTB-RAB5A, 1 (active); with WPMY1-CANX-COX4 [10] it was 0 (inactive). The phenotypically active with WPMY1-GM130-SQSTM1, in the test with WPMY1-TP53BP1-CLTA and in the test on WPMY1-TUBA1B-RELA was 1 (active) each time.

Consider `O=C1/C(=C\c2ccncc2)CCC/C1=C\c1ccncc1`, for which the “lowest phenotypically active concentration” value came to 3 µM in the test on A549-ACTB-RAB5A [1], 3 µM in the test with A549-GM130-SQSTM1 [2], 9 µM in the test on HepG2-ACTB-RAB5A [4] and 3 µM in the test with WPMY1-CANX-COX4 [5]. Besides, the phenotypically active in the test on A549-ACTB-RAB5A [6] is 1 (active); in the test on A549-CANX-COX4, 1 (active); with A549-GM130-SQSTM1 [7] it was 1 (active); with A549-TP53BP1-CLTA it was 0 (inactive); in the test with A549-TUBA1B-RELA [8], 0 (inactive); in the test on HepG2-ACTB-RAB5A [9], 1 (active). The phenotypically active in the test with HepG2-CANX-COX4, in the test with HepG2-GM130-SQSTM1, in the test with HepG2-TP53BP1-CLTA, with HepG2-TUBA1B-RELA, with WPMY1-ACTB-RAB5A and with WPMY1-CANX-COX4 [10] was 1 (active) in each case. The phenotypically active in the test with WPMY1-GM130-SQSTM1, in the test with WPMY1-TP53BP1-CLTA and in the test with WPMY1-TUBA1B-RELA was 1 (active) in each case.

In the case of `CCCOc1ccc(CCc2nc3cc(-c4c(C)noc4C)ccc3n2CCN2CCOCC2)cc1`, the “lowest phenotypically active concentration” value in the test on A549-ACTB-RAB5A [1] and in the test with HepG2-ACTB-RAB5A [4] was 9 µM throughout. For the same compound, the phenotypically active in the test on A549-ACTB-RAB5A [6] was 1 (active); in the test with A549-CANX-COX4 it was 1 (active); in the test with A549-GM130-SQSTM1 [7], 0 (inactive); with A549-TP53BP1-CLTA, 0 (inactive); with A549-TUBA1B-RELA [8] it was 0 (inactive); with HepG2-ACTB-RAB5A [9], 1 (active). Moreover, the phenotypically active in the test on HepG2-CANX-COX4 is 1 (active); with HepG2-GM130-SQSTM1 it was 0 (inactive); with HepG2-TP53BP1-CLTA it was 1 (active); with HepG2-TUBA1B-RELA it was 0 (inactive); in the test on WPMY1-ACTB-RAB5A it was 0 (inactive); in the test on WPMY1-CANX-COX4 [10], 0 (inactive). Further, the phenotypically active in the test with WPMY1-GM130-SQSTM1, in the test with WPMY1-TP53BP1-CLTA and with WPMY1-TUBA1B-RELA was 0 (inactive) in each case.

As to `O=c1c(-c2ccc(O)cc2)coc2cc(O[C@@H]3O[C@H](CO)[C@@H](O)[C@H](O)[C@H]3O)cc(O)c12` [Genistin], the “lowest phenotypically active concentration” value in the test on A549-ACTB-RAB5A [1], with A549-TUBA1B-RELA [3] and in the test with WPMY1-CANX-COX4 [5] was 9 µM each time. Besides, the phenotypically active in the test with A549-ACTB-RAB5A [6] is 1 (active); in the test with A549-CANX-COX4, 1 (active); in the test on A549-GM130-SQSTM1 [7], 0 (inactive); in the test on A549-TP53BP1-CLTA, 1 (active); with A549-TUBA1B-RELA [8], 1 (active); in the test on HepG2-ACTB-RAB5A [9] it was 0 (inactive). The phenotypically active was 0 (inactive) in the test with HepG2-CANX-COX4; 0 (inactive) in the test with HepG2-GM130-SQSTM1; 0 (inactive) in the test with HepG2-TP53BP1-CLTA; 0 (inactive) with HepG2-TUBA1B-RELA; 1 (active) in the test on WPMY1-ACTB-RAB5A; 1 (active) with WPMY1-CANX-COX4 [10]. Moreover, the values for the phenotypically active with WPMY1-GM130-SQSTM1, in the test with WPMY1-TP53BP1-CLTA and with WPMY1-TUBA1B-RELA were 0 (inactive), 1 (active) and 0 (inactive), respectively.

Turning to `CCn1c(=O)n([C@H]2CCCN(c3nccc(-c4cc5ccccc5o4)n3)C2)c2ccccc21`, the “lowest phenotypically active concentration” value stood at 3 µM with A549-ACTB-RAB5A [1], 3 µM in the test on A549-GM130-SQSTM1 [2], 9 µM in the test on A549-TUBA1B-RELA [3] and 3 µM with WPMY1-CANX-COX4 [5]. Also, the phenotypically active with A549-ACTB-RAB5A [6] is 1 (active); with A549-CANX-COX4 it was 1 (active); in the test with A549-GM130-SQSTM1 [7] it was 1 (active); in the test with A549-TP53BP1-CLTA, 1 (active); in the test with A549-TUBA1B-RELA [8], 1 (active); with HepG2-ACTB-RAB5A [9] it was 0 (inactive). Besides, the phenotypically active is 0 (inactive) with HepG2-CANX-COX4; 0 (inactive) with HepG2-GM130-SQSTM1; 0 (inactive) in the test with HepG2-TP53BP1-CLTA; 0 (inactive) in the test on HepG2-TUBA1B-RELA; 0 (inactive) in the test on WPMY1-ACTB-RAB5A; 1 (active) with WPMY1-CANX-COX4 [10]. In addition, the phenotypically active with WPMY1-GM130-SQSTM1, in the test with WPMY1-TP53BP1-CLTA and in the test with WPMY1-TUBA1B-RELA was 0 (inactive) throughout.
